Sampled rows, rich in hits. Any-hit rate of the full collection: about 11%.
G9a inh – inhibitors of human histone lysine methyltransferase G9a | Q96KQ7 | Potency, µM (highest dose often 102 µM), usual class: inhibitors | G9a H3K9 monomethylation, AlphaScreen, 2 h | hit rate 8.8% among 350,000 | AID 504332; also: nearly all actives have a fitted effect of over 75% in size
Target sequence (Q96KQ7 913-1193 limits assumed): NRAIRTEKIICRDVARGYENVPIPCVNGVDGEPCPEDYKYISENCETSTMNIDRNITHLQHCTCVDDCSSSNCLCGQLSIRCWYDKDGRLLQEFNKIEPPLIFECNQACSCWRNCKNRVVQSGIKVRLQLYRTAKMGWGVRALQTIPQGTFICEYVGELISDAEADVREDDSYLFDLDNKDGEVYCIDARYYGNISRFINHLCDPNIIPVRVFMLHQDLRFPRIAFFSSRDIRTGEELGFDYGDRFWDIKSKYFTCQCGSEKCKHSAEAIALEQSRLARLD
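Enzyme 20 nM + cpd, 15 min RT; add b-H3K9 pep 500 nM / SAM 20 uM; 2 h RT; anti-H3K9me1 Ab 0.5 ug/mL + SA donor / anti-rabbit acceptor beads 20 ug/mL each, 10 min; AlphaScreen read.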
BAZ2B inh – BAZ2B (human) inhibition | Q9UIF8 | AlphaScreen BAZ2B-H3K14Ac peptide displacement | Potency, µM (titrated, usually from 114 µM), usual class: inhibitors | hit rate 4.4% among 360,000; also: nearly all actives have a fitted effect of over 60% in size
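BAZ2B 50 nM plus b-H3(5-23)K14Ac 50 nM, PBS pH 7.4/0.01% Tween-20, 30 min RT; compound added (max 110 uM), 30 min RT; streptavidin donor/Ni-chelate acceptor beads 10 ug/mL final, 20 min dark; AlphaScreen read.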
L3MBTL1 block – blocks human L3MBTL1 | Potency, µM (highest dose often 57.1 µM), actives largely listed as inhibitors | AlphaScreen L3MBTL1–H3K9me1 peptide binding | Q9Y468 | hit rate 0.66% among 230,000; also: nearly all actives have a fitted effect of over 60% in size
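First, the protein-peptide complex forms for 30 min at room temperature (L3MBTL1 50 nM, biotinylated H3K9me1 peptide 75 nM). Next, compounds are pin-transferred and incubated 30 min. Finally, AlphaScreen beads are added and read after 30 min.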
JMJD2A Tudor inh – inhibitors of human JMJD2A Tudor domain | AlphaScreen JMJD2A-Tudor / H3K4me3 peptide binding | AID 504339 | hit rate 4.4% among 390,000 | Potency, µM (series often up to 114 µM), usual class: inhibitors | O75164; also: nearly all actives have a fitted effect of over 50% in size
HP1b binding inh – HP1-beta chromodomain-methylated histone interaction inhibition; AID 540317; hit rate 0.56% among 390,000; P83916; AlphaScreen HP1-beta / biotin-H3K9me3 peptide binding; Potency, µM (titrated, usually from 114 µM), hits mostly inhibitors; also: nearly all actives have a fitted effect of over 70% in size
Target sequence (P83916 whole entry, looked up): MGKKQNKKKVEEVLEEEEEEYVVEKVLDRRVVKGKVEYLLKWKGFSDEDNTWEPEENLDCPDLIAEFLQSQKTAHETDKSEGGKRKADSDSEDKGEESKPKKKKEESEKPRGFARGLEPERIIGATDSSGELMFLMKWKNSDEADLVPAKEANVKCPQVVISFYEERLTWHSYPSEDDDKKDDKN
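AlphaScreen: HP1-beta (50 nM) preformed 30 min with biotin-H3(1-18)K9me3 peptide (50 nM) in PBS pH 7.4, 0.01% Tween-20. Compound added for 30 min at RT, then streptavidin donor/nickel chelate acceptor beads (10 ug/mL) for 30 min.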
Numbers stand for hits; n = inactive; u = inconclusive; x = not tested or not shown; ! = not active in a repeat; [ ] = another dose, or the depositor's remark. Calls follow the shape of the dose curve; as a rule, active = well fitted inhibition curve with a large enough effect; inconclusive = small, poorly fitted or top-dose-only effect; inactive = no such curve, though single readings can be large or run the other way.

SMILES	G9a inh	BAZ2B inh	L3MBTL1 block	JMJD2A Tudor inh	HP1b binding inh
CC1=[N+](C)c2c(ccc3cccnc23)C1(C)C	3.16µM	39.8µM	u	25.1µM	u
C(=N\Nc1nc(Nc2ccccc2)nc(N2CCOCC2)n1)/c1c[nH]c2ccccc12	x	32µM	n	50µM	n
O=C(Nc1ccc(N2CCCC2)c(Cl)c1)c1cccc(-c2cc3ccccc3oc2=O)c1	45µM	n	28µM	n	n
COc1ccc(C)c2sc(N(CCN(C)C)C(=O)c3ccc4ccccc4c3)nc12	50µM	u	x	u	n
CCc1sc(C(=O)Nc2ncccc2O)cc1C	35.5µM	50.1µM	x	n	n
O=C(CCS(=O)(=O)c1ccc(Br)s1)Nc1c(F)cccc1F	n	n	x	n	n
CN1CCN(CC#CCC(O)(c2ccccc2)C2CCCC2)CC1 (centres undefined)	8.9µM	u	n	n	n
Cc1cc2ccccn2c1C(=O)c1ccc([N+](=O)[O-])o1	u	10µM	n	u	n
CCCCN(CC)C(=O)CSc1nc2c(sc3ccccc32)c(=O)n1CCc1ccccc1	n	n	x	n	n
CCOC(=O)N1CCN(CCC(=O)Nc2ccc(OC)cc2)CC1	n	n	x	n	n
Cc1cccc(CNC(=O)CCCN2C(=O)c3cccnc3Oc3ccccc32)c1	n	n	x	n	n
CC(C)(C)NCC(O)c1ccc(O)c(CO)c1 (centres undefined)	n	x	x	x	x
CCN1CCSc2ccc(C(=O)NCc3ccc(OC(C)C)cc3)cc21	45µM!	n	n	n	n
Cc1ccc(Nc2nc(N)c([N+](=O)[O-])c(N3CCC(C)CC3)n2)cc1C	u	25.1µM	n	56.2µM	u
CNC(=O)C(Sc1nc(C)nc2c1oc1ccccc12)C(C)=O (centres undefined)	18µM	n	x	n	n
c1ccc(-c2csc(NC3=NCCCCC3)n2)cc1	n	n	n	n	n
COc1ccc(N2CCN(c3ncnc4scc(-c5ccccc5)c34)CC2)cc1	7.9µM	14µM	x	25µM	u
CCOc1ccc(Nc2cc(=O)oc3ccccc23)cc1	n	71µM	n	n	n
COc1ccc(Nc2ncnc3c2nc2n3CCCCC2)cc1	n	n	x	n	n
CCOC(=O)C1CCCN(CC(=O)N2CCCc3c2c(=O)oc2ccc(OCc4ccccc4)cc32)C1 (centres undefined)	22µM	n	x	40µM	n
CCOc1ccc(-c2nc(C#N)c(N3CCN(CC)CC3)o2)cc1	50µM	u	n	u	n
COc1ccc(CNC(=O)C2CCN(S(=O)(=O)c3ccc4c(c3)CC(C)N4C(=O)C3CC3)CC2)cc1 (centres undefined)	n	n	x	n	n
CC(=O)N1c2ccc(S(=O)(=O)N3CCCCCC3)cc2CC1C(=O)NCc1ccccc1 (centres undefined)	n	n	x	n	n
CCC(=O)N(Cc1cc(=O)[nH]c2ccccc12)c1ccccc1C	45µM	n	n	n	u
CCn1cnc2c(=O)oc3ccc(S(=O)(=O)Nc4ccc(OC)cc4)cc3c21	n	n	x	n	n
SMILES	G9a inh	BAZ2B inh	L3MBTL1 block	JMJD2A Tudor inh	HP1b binding inh
COc1ccccc1N=Nc1ccc(O)c2ncccc12	45µM	20µM	x	45µM	10µM
COc1cc(OC)cc(-c2nc3nc(C)c(CCC(=O)Nc4ccc(C)c(C)c4)c(C)n3n2)c1	n	n	x	n	n
COC(=O)[C@H](CC(C)C)NC(=O)c1cc2c(cn1)[nH]c1ccccc12	7.9µM	n	x	u	u
COc1cccc(C2C(=O)c3ccccc3C2=O)c1	50µM	n	n	n	n
O=c1[nH]c(CN2CCc3ccccc32)nc2scc(-c3cccs3)c12	18µM	n	n	n	n
O=C(Nc1ccc(-c2n[nH]c(=S)o2)cc1)c1ccccc1	32µM	n	x	u	n
Cc1ccc2nc(-c3ccc(C)o3)c(Nc3ccc(Cl)cc3)n2c1	x	x	x	n	n
O=C(O)c1ccc(Cl)c(S(=O)(=O)Nc2ccc(S(=O)(=O)N3CCCC3)cc2)c1	x	x	n	n	n
CCn1c(SCC(=O)c2ccccc2)nnc1-c1cccnc1	n	n	n	n	n
O=S(=O)(Nc1ccccc1N1CCCCC1)c1ccccc1	n	n	x	n	n
Cc1ccc(-c2csc(N/N=C/C=C/c3ccccc3)n2)cc1	n	n	n	n	n
COc1ccc(CC(=O)n2[nH]c(=O)ccc2=O)cc1OC	1.1µM	n	n	8.9µM	8.9µM
Cc1ccc(N2CCN(C(=O)Nc3cn(CC(C)C)c(=O)c4ccccc34)CC2)c(C)c1	u	n	x	u	n
Cn1c(=S)[nH]c2sc3c(c2c1=O)CCC(C(C)(C)C)C3 (centres undefined)	39.8µM	n	x	x	x
Cc1ccc(-c2nnc(Nc3ccc(O)cc3)c3ccccc23)cc1S(=O)(=O)NCC1CCCO1 (centres undefined)	n	u	x	n	n
Cc1cc2c(s1)c1cnn(Cc3cccc(Br)c3)c(=O)c1n2C	x	x	x	n	x
COc1ccc(C(=O)N2CCN(Cc3cn[nH]c3-c3ccc(OC)cc3F)CC2)cc1	n	n	n	n	n
O=C(CCc1ccc(O)c(O)c1)NNC(=S)NCCc1ccccc1	n	n	n	u	n
NS(=O)(=O)c1ccc(Nc2nc(-c3ccc(O)cc3O)cs2)cc1	n	u	x	n	n
COC(=O)c1sc2nc(SCC(=O)N(C)c3ccccc3)n(N)c(=O)c2c1C	25.1µM	n	x	n	n
COCCN1C(=O)c2[nH]nc(-c3ccccc3O)c2C1c1ccc(Cl)c(Cl)c1 (centres undefined)	n	n	x	u	n
CN(CC(=O)Nc1ccccc1Br)C(=O)c1cc(S(=O)(=O)N(C)C)ccc1N1CCCC1	n	n	n	n	n
Cc1ccc(N=Cc2sc(O)c3ccccc23)cc1	8.9µM	n	n	n	n
Cc1cccc(Nc2nc(N)c([N+](=O)[O-])c(N3CCCC(C)C3)n2)c1 (centres undefined)	39.8µM	39.8µM	31.6µM	39.8µM	n
COC(=O)c1c(-c2ccc(Cl)cc2)noc1N1CCN(c2cccc(C)c2C)CC1	n	n	x	n	n
CCCCOc1ccc(C(=O)NCC(=O)N(C)CC(=O)Nc2ccc(N3CCOCC3)cc2)cc1	25.1µM	n	n	n	n
Cc1nn(-c2ccc(N3CCCC3)nn2)c(C)c1CCC(=O)NCc1ccc(F)cc1	n	79µM	x	n	n
